assay: A549 cell viability effects, profiling panel, calcein-AM fluorescence, 48 h, basal (AID 1162); details: higher = more signal
Also: test concentration not given here.

Row | SMILES | z-score
1 | CC(C)c1ccc(NN2C(C(O)C(C)C)C=CC3C(=O)N(c4ccccc4)C(=O)C32)cc1 (stereo not given) | -0.149
2 | CCCC[C@H]1OB(O)C[C@H]2C1=C(COC)C[C@H]1C(=O)C=CC(=O)[C@H]12 | 0.2
3 | COc1ccc([Si](C)(C)[C@H]2[C@H](CCn3cc([C@H](O)c4ccccc4)nn3)O[C@@]3(C(=O)N(c4ccccc4)c4ccccc43)[C@@H]2C)cc1 | -0.13
4 | N#Cc1ccc(C(O)C2C=CC3C(=O)NC(=O)C3N2Nc2ccccn2)cc1 (stereo not given) | 0.517
5 | O=C1C2C=CC(C(O)c3cccs3)N(Nc3ccccc3)C2C(=O)N1c1ccccc1 (stereo not given) | -0.125
6 | CC(C)=CCN(C(=O)C#Cc1ccccc1)[C@H](CO)c1ccccc1 | -3.88
7 | CCCC[C@@H]1C[C@H]1[C@@H](NC(=O)Cc1ccccc1)c1ccc(Cl)cc1 | -1.07
8 | O=C1C2C=CC(C(O)c3ccc([N+](=O)[O-])cc3)N(Nc3ccccc3)C2C(=O)N1c1ccccc1 (stereo not given) | -0.121
9 | O=C1C2C=CC(C(O)C(c3ccccc3)c3ccccc3)N(Nc3ccccc3)C2C(=O)N1c1ccccc1 (stereo not given) | 0.758
10 | CC(C)CNC(=O)[C@@]1(C)c2ccccc2C(=O)N(Cc2cc(F)cc(C(F)(F)F)c2)[C@H]1c1ccc(CO)cc1 | -0.0148
11 | Cc1c(NC(=O)/C(C#N)=C/c2ccc(Cl)cc2)c(=O)n(-c2ccccc2)n1C | 1.48
12 | CN1C(=O)[C@]2(CCS(=O)(=O)c3ccccc3)N=C(c3ccc(OCCCO)cc3)O[C@@H]2c2ccccc21 | -0.189
13 | COc1cccc(C[C@H]2C[C@@H](CO[Si](C(C)C)(C(C)C)C(C)C)N3C(=O)[C@@]4(C(C)=O)O[C@@]23[C@@H]2C(=O)N(C)C(=O)[C@@H]24)c1 | -2.05
14 | CC(=O)n1cc(C(O)C2C=CC3C(=O)N(c4ccccc4)C(=O)C3N2Nc2ccccc2F)c2ccccc21 (stereo not given) | 0.512
15 | CC=CC(O)C1C=CC2C(=O)N(C)C(=O)C2N1NC(=O)OC(C)(C)C (stereo not given) | -0.73

assay: adipocyte viability effects, profiling panel, cell-based, 3T3-L1 adipocytes, calcein-AM fluorescence, 48 h, basal (AID 1163); details: 3T3-L1 adipocytes viability, higher = more signal

Row | SMILES | z-score
16 | CCCCC(=C=CC[C@@H](O)c1cccc(OCCO)c1)CCO | -0.634
17 | C=CCOC(=O)[C@@H]1[C@H]2C(=O)O[C@H](c3ccccc3)[C@H](c3ccccc3)N2[C@H](c2ccc(OCCOC(=O)[C@H]3C[C@H]4C(=O)NCC(=O)N4[C@H]3c3ccc(O)cc3)cc2)[C@@]12C(=O)Nc1ccc(I)cc12 | -0.105
18 | CN1C=C(C(=O)OCCS(C)(=O)=O)C(C(=O)OCCS(C)(=O)=O)=CC(CCCO)=CC1c1ccc(CN2CCCC2)cc1 (stereo not given) | -2.48
19 | COCCOC(=O)N1C(=O)[C@@]2(c3cc(C#CC4(O)CCCCCC4)ccc31)[C@H](C(=O)N1CCc3cc(OC)c(OC)cc3C1)[C@H]1C(=O)O[C@H](c3ccccc3)[C@H](c3ccccc3)N1[C@@H]2c1ccc(O)cc1 | 1.29
20 | O=C1O[C@@H](c2ccccc2)[C@@H](c2ccccc2)N2[C@@H](c3ccc(OCCO)cc3)[C@]3(C(=O)Nc4ccc(C#CCCO)cc43)[C@@H](C(=O)Nc3nc4ccccc4s3)[C@H]12 | 0.794
21 | COCCCNC(=O)[C@@H]1c2ccccc2C(=O)N(C2CCCCC2)[C@H]1c1ccc(CO)cc1 | 1.15
22 | C=CC[C@]1(C(=O)NCc2ccccc2)COC(c2ccc(OCCCO)cc2)=N1 | 0.548
23 | CN(C)CCCNC(=O)[C@@]1(Cc2ccccc2I)c2ccccc2C(=O)N(Cc2ccccc2)[C@H]1c1ccc(CO)cc1 | -0.826
24 | COc1cccc(OC)c1C(=O)O[C@H]1[C@@H]2OC(=O)[C@H](Cc3cccc(Br)c3)C/C=C/C[C@@H](Cc3cccc(Br)c3)C(=O)O[C@H]2[C@@H](OC)O[C@@H]1CO | 0.0726
25 | [N-]=[N+]=NCc1ccccc1C[C@]1(C(=O)NCc2ccccc2)N=C(c2ccc(OCCCO)cc2)O[C@H]1c1ccccc1CN=[N+]=[N-] | 2.15
26 | COCCOC(=O)N1C(=O)[C@@]2(c3cc(C#Cc4ccc(OC)cc4)ccc31)[C@H](c1ccc(OCCO)cc1)N1[C@H](c3ccccc3)[C@H](c3ccccc3)OC(=O)[C@H]1[C@@H]2C(=O)N1CCCCCCC1 | 1.96
27 | Cc1ccc(S[C@]2(C(=O)NC3CC3)CC(=O)N(Cc3cc(C(F)(F)F)cc(C(F)(F)F)c3)[C@@H]2c2ccc(CO)cc2I)cc1 | -0.136
28 | CC1(C)OC[C@@]23C=C(Br)[C@@H](C[C@H]12)[C@@]1(CO1)C3=O | -0.588
29 | CCOC(=O)C1=CC[C@@H](c2ccccc2)N(S(=O)(=O)c2ccc(C)cc2)[C@H]1C#N | -0.84
30 | COc1ccccc1CN1C(=O)c2ccccc2[C@](Cc2ccccc2I)(C(=O)NCCCN(C)C)[C@@H]1c1ccc(CO)cc1 | -0.247

Source: PubChem BioAssay
